# Assay outcomes (PubChem BioAssay)
# BJeLR lethal: MLPCN primary cell-based screen for lethality selective to Ras in HRASV12 cells | BJeLR (HRASV12) viability, CellTiter-Glo ATP luminescence, 48 h | inhibition, % (concentration not given with the values) | hit rate 0.17% among 300,000 | AID 1554, 2009; in the data active means inhibition above about 50%; inconclusive means no clear call, values can overlap the other calls
# PrPC TRFRET: inhibitors of human cell surface prion protein PrPC, primary screen, cell-based, TR-FRET | inhibition, % at 13.8 µM | TR-FRET read-out | hit rate 0.43% among 370,000; in the data active means inhibition above about 24%; further: 0% = median of the test wells and 100% = reference compound wells
# PfHsp40 yeast: rescue of yeast from PfHsp40 toxicity, primary screen, S. cerevisiae, ATP luminescence; S. cerevisiae expressing PfHsp40, growth rescue; growth rescue, % at 12.5 µM; hit rate 0.68% among 340,000; in the data active means growth rescue above about 28%, passing the limit was not always enough; inconclusive means no clear call, values can overlap the other calls;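 further: yeast W303a lacking pdr1 and pdr3 grown in galactose medium; growth measured after three days at 30 °C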
# VHR inh abs: VHR1 phosphatase inhibitors, primary screen, biochemical, absorbance, uHTS; hit rate 0.52% among 290,000; inhibition, % at 13.3 µM; recombinant VHR phosphatase, pNPP absorbance; AID 1654, 2009; Dual specificity protein phosphatase 3 (Homo sapiens), P51452; in the data active means inhibition above about 50%
# Target sequence (P51452 whole entry, looked up): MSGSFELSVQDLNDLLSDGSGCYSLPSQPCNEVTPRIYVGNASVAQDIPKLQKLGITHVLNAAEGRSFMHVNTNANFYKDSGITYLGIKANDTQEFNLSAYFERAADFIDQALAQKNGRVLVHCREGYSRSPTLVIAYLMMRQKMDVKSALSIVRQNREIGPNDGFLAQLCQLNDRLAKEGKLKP
# MazEF act: activators of E. coli MazEF toxin-antitoxin RNase, primary screen, biochemical, fluorescence, uHTS. hit rate 0.32% among 350,000. activation, % at 20 µM. Endoribonuclease toxin MazF (Escherichia coli (strain K12)), P0AE70. FAM/BHQ RNA-DNA oligo cleavage fluorescence, 5 h. AID 504720, 2011; in the data active means activation above about 50%
# Target sequence (P0AE70 whole entry, looked up): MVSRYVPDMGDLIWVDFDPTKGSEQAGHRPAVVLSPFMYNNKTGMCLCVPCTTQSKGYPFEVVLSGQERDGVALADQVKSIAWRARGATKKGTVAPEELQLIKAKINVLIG
# PrP 5UTR inh: inhibition of PrP 5' UTR reporter expression; cell-based PrP 5' UTR mRNA reporter, plate reader; inhibition, % (test concentration not listed); hit rate 0.35% among 340,000; in the data active means inhibition above about 52%; further: 0 = median of the neutral control wells
# PrP 5UTR single: prion 5' UTR mRNA inhibition, cherry-pick retest; shares compounds with PrP 5UTR inh; cell-based prion protein 5' UTR reporter, plate reader; inhibition, % at 2.5 µM; hit rate 48% among 1,100; AID 504592, 2011; in the data active means inhibition above about 54%; inconclusive means no clear call, values can overlap the other calls
# Numbers without * were called inactive; i = inactive; ? = inconclusive; / = no result shown. Rows were chosen to be rich in hits. Some 2.1% of all compounds tested hit in one or more screens of this group.
SMILES,BJeLR lethal,PrPC TRFRET,PfHsp40 yeast,VHR inh abs,MazEF act,PrP 5UTR inh,PrP 5UTR single
COc1ccc(/C=C/C(=O)c2cc(F)ccc2OC(=O)c2ccccc2OC)cc1OC,40.6,2.0,1.7,24.9,-0.4,47.3,?
O=C1CC(SC(=NCc2ccc3c(c2)OCO3)Nc2ccccc2)C(=O)N1 (configuration not stated),-2.5,-3.7,4.3,23.8,-0.4,73.4*,-15.2
O=C(Nc1ccc(Cl)cc1Cl)OC1CCC12CCC(c1ccccc1)CC2 (configuration not stated),/,-9.1,/,/,/,/,/
Cc1nn(-c2ccccc2)c(C)c1/C=N/NC(=O)c1cc(-c2ccccc2)n[nH]1,34.9,16.3,0.7,22.8,-4.2,65.9*,79.7*
COc1ccc(C2CC(=O)Oc3cc4c(cc32)OCO4)cc1 (configuration not stated),/,-1.3,-1.3,/,-2.9,53.5*,-7.0
Cc1nn(C)c(C)c1NC(=O)COc1ccccc1C#N,/,0.5,-0.6,/,8.8,-15.9,/
Cn1ncnc2c(=O)n(C)c(=O)nc1-2,21.4,/,0.2,/,-5.9,95.9*,97.6*
COc1cc(OC)cc(C(=O)N2CCN(Cc3ccccc3Br)CC2)c1,1.5,5.3,3.4,29.6,-3.8,85.5*,-6.3
CCCc1cc(=O)n2nc(N3CCC(C(=O)N4CCN(c5ccc(OC)cc5)CC4)CC3)sc2n1,10.7,15.9,1.3,44.1,-4.5,-18.6,/
CC(C)OC(=O)c1sc2nc(-c3ccccc3)ccc2c1N,3.0,-5.6,1.3,-4.2,3.2,54.1*,20.2
CC(Oc1ccc(Br)cc1Cl)C(=O)Nc1ccncc1 (configuration not stated),18.3,10.1,1.0,15.4,11.4,-14.2,/
COCOCCn1cc(CN2CCS(=O)(=O)N(Cc3ccc(-c4ccc(Cl)cc4)cc3)C(CC(C)C)C2=O)nn1 (configuration not stated),/,-2.8,/,/,16.0,/,/
Cc1ccnc2c1ccc1ccccc12,3.5,9.4,0.1,1.8,2.6,8.7,/
COC(=O)[C@]1(Cc2ccccc2)N[C@H](CN(C)C(=O)c2ccccc2)[C@@H]2C(=O)N(Cc3ccccc3)C(=O)[C@@H]21,/,-3.7,0.7,/,-1.0,-6.3,/
CCOC(=O)c1cn(CC)c2ccc(Br)cc2c1=O,1.7,2.1,0.3,14.7,2.1,-13.4,/
O=C(Nc1c(-c2cccs2)nc2ccccn12)c1ccccc1F,-5.9,1.8,-0.5,17.7,-5.3,82.1*,-25.2
COc1ccccc1N1CCN(Cc2ccc(O)c3ncccc23)CC1,15.7,17.8,-0.2,22.9,0.5,/,/
CC(=O)N1CCN(c2ccc(NC(=O)c3ccc([N+](=O)[O-])o3)cc2Cl)CC1,-3.9,9.6,1.7,11.3,5.3,-24.8,/
CCN(CC)c1ccc(C2NC(=O)c3ccccc3N2)cc1 (configuration not stated),/,-4.4,-2.7,/,-2.4,60.0*,-6.7
CCCSc1ccc2nc(-c3ccccc3)cn2c1,32.8,3.1,0.2,11.9,-2.9,60.4*,75.4*
Cc1nn2c(N3CCN(C)CC3)cc(C(C)(C)C)nc2c1-c1ccccc1,-2.5,-6.9,2.5,20.1,13.6,-6.6,/
COc1cc(OC)cc(C(=O)N2CCN(Cc3cccc(F)c3)CC2)c1,-0.7,-2.7,-0.2,39.7,4.3,-1.7,/
Cc1cc(C)c(C#N)c(SCc2nnc(-c3ccccc3)o2)n1,0.5,2.8,0.9,6.8,-0.3,67.6*,67.4*
O=C(NCCc1ccccc1)c1cc(S(=O)(=O)N2CCOCC2)ccc1F,-19.0,2.4,0.8,-9.9,6.5,-1.4,/
COc1ccc(S(=O)(=O)N2CCN(C(=O)c3ccccc3Cc3ccccc3)CC2)cc1OC,/,3.0,/,/,10.5,/,/
C=CC[C@@H](Cc1ccc(F)cc1)C(=O)OC[C@H]1CCCN1C(=O)[C@@H](CC=C)CC(=O)N(CCO)Cc1ccccc1,/,-2.0,?,/,1.5,-4.0,/
Cc1ccc2cccnc2c1N,-3.1,2.4,-0.2,0.5,7.2,-10.3,/
Cc1ccc(N2C(=O)c3cccc4c(N)ccc(c34)C2=O)c2cccnc12,26.1,-4.3,-1.1,-0.1,i,73.8*,85.6*
Cc1ccc(OCC(=O)c2cc(C)n(-c3ccccc3)c2C)c([N+](=O)[O-])n1,2.1,0.3,0.8,12.6,-8.8,59.7*,57.6*
